# Bioassay records: PubChem, National Center for Advancing Translational Sciences (NCATS)
# Rows were chosen to be rich in hits. Some 18% of all compounds tested hit in one or more screens of this group.
# TDP1 cell noCPT: qHTS for Inhibitors of human tyrosyl-DNA phosphodiesterase 1 (TDP1): qHTS in cells in absence of CPT; DT40 Tdp1-/- hTDP1 cells, no CPT, ATP luminescence, 48 h; Potency, µM (top dose mostly 46.2 µM), inactives show at the top dose activity change, negative = growth inhibition, usual class: inhibitors; hit rate 15% among 420,000; further: nearly all actives have a fitted effect of over 55% in size
#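 A cellular qHTS used chicken DT40 cells lacking endogenous Tdp1 but carrying stably transfected human TDP1. Compounds were applied without camptothecin, and cell growth kinetics were judged by ATP-dependent luminescence after ≥48 hr.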
# TDP1 inh: qHTS Assay for Inhibitors of Tyrosyl-DNA Phosphodiesterase (TDP1); Tyrosyl-DNA phosphodiesterase 1 (Homo sapiens), Q9NUW8; hit rate 0.28% among 350,000; recombinant TDP1, AlphaScreen DNA substrate cleavage; AID 485290, 2010; Potency, µM (titrated, usually from 130 µM), without a hit: at the top dose activity change, negative = inhibition, actives largely listed as inhibitors; further: nearly all actives have a fitted effect of over 40% in size
#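 Recombinant E. coli-expressed Tdp1 (1 nM) preincubated with compound 15 min at RT, then 5'-biotin/3'-phosphotyrosine-FITC DNA substrate (15 nM) added for 5 min. AlphaScreen beads (10 ug/ml) added, 10 min RT; tyrosine-FITC cleavage read as signal loss.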
# VDR inh: Inhibitors of the vitamin D receptor (VDR): qHTS; hit rate 0.93% among 400,000; VDR-SRC2-3 peptide fluorescence polarization, 2 h; Potency, µM, without a hit: max response, negative = inhibition, actives largely listed as inhibitors; Vitamin D3 receptor (Homo sapiens), P11473; AID 504847, 2011
#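 Inhibition of the VDR/SRC2-3 peptide interaction is quantified by fluorescence polarization. Compounds (23 nl, pintool) incubate with the reagents for 2 hours at ambient room temperature.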
# PLK1 PBD inh: qHTS for Inhibitors of PLK1-PDB (polo-like kinase 1 - polo-box domain): Primary Screen. Serine/threonine-protein kinase PLK1 (Homo sapiens), P53350. hit rate 2.8% among 360,000. Potency, µM, for the others: max response, negative = inhibition, most hits filed as inhibitors. AID 720504, 2013. Plk1 PBD binding of FITC phosphopeptide, fluorescence polarization; further: series mostly up to about 57 µM; nearly all actives have a fitted effect of over 65% in size
# KAT2A inh: qHTS Assay for Inhibitors of GCN5L2 | GCN5L2 HAT assay, ThioGlo1 CoA-SH fluorescence | Potency, µM (top dose mostly 58.9 µM), without a hit: at the highest dose activity change, negative = inhibition, hits mostly inhibitors | hit rate 0.21% among 390,000 | AID 504327, 2011
# Target sequence (Q92830 whole entry, looked up): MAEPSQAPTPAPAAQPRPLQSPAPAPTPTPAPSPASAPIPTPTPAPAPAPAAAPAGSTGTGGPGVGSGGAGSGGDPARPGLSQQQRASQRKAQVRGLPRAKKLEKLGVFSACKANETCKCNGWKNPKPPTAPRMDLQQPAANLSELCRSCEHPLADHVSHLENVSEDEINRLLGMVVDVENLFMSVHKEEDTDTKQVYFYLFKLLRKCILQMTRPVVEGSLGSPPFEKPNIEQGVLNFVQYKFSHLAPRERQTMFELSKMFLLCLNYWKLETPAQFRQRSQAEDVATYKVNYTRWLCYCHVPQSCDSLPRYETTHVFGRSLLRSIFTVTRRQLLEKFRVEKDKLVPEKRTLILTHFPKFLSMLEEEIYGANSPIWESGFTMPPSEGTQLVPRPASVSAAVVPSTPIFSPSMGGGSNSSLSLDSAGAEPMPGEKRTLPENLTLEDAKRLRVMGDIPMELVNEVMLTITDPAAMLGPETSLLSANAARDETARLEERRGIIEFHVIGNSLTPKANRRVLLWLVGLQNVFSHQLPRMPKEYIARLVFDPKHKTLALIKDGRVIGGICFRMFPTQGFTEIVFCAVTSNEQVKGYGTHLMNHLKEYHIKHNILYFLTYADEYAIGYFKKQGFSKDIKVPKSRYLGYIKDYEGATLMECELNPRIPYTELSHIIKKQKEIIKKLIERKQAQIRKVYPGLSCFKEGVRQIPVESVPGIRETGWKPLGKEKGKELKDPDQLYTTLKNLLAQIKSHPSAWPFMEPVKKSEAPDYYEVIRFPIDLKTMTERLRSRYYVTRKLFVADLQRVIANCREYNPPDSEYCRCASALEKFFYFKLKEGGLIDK
#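 Titration-based screen in which CoA formation is detected via maleimide probe ThioGlo1 (50uM) turning fluorescent on thiol reaction; substrates H3(1-25) 75uM and acetyl-CoA 70uM, GCN5L2 20nM, 20 min incubation at room temperature.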
# DT40 TDP1 CPT: qHTS for Inhibitors of human tyrosyl-DNA phosphodiesterase 1 (TDP1): qHTS in cells in presence of CPT | chicken DT40 Tdp1-/-;hTDP1 cells + 20 nM CPT, ATP luminescence, 48 h | Potency, µM (series often up to 46.2 µM), without a hit: top-dose activity change, negative = growth inhibition, most hits filed as inhibitors | hit rate 12% among 420,000 | AID 686979, 2013; further: nearly all actives have a fitted effect of over 55% in size
#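 Chicken DT40 Tdp1-/- cells complemented with human TDP1, 400 cells/well, exposed to compounds plus 20 nM camptothecin for at least 48 h at 37 C; viability read as ATP content by CellTiter-Glo luminescence.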
# * marks the source's active call; other numbers are inactive results; ? = inconclusive; · = no result shown; [ ] = dose if it differs, or a comment. The call rests on the fitted dose curve; in most records, active means well fitted curve in the direction sought with a large enough effect; inconclusive means small, poorly fitted or top-dose-only effect, or another doubt; inactive means no such curve, though single readings can be large; an effect the other way counts as inactive or inconclusive. On the % scale 0 is the no-effect control and ±100 the full control effect; potency means the concentration at half of the fitted maximal effect.
SMILES,TDP1 cell noCPT,TDP1 inh,VDR inh,PLK1 PBD inh,KAT2A inh,DT40 TDP1 CPT
CC(Oc1cccc(Cl)c1)C(=O)Nc1nc(-c2ccccn2)cs1 (stereo not given),5.17µM*,-1.5%,2.5%,18.9µM*,-10.1%,3.26µM*
c1ccc(COc2ccc(-c3cc4nc(NCCOc5ccccc5)ccn4n3)cc2)cc1,?,·,·,-5.5%,·,23.1µM*
COc1cccc(N(C(=O)CCl)C(C(=O)NCCc2ccccc2)c2cccs2)c1 (stereo not given),4.61µM*,3.5%,-17.6%,-4.6%,1.1%,4.11µM*
CC(OC(=O)c1ccc(O)cc1)C(=O)Nc1ccc(Oc2ccccc2)cc1 (stereo not given),20.6µM*,0.7%,-13.7%,1.8%,-3.3%,?
CCc1ccccc1NC(=O)CN1CCN(CC(=O)Nc2ccc3c(c2)OC2(CCCCC2)O3)CC1,4.11µM*,·,7.3%,-7.3%,·,18.4µM*
N#Cc1cccc(NC(=O)c2cc(C3CCCCN3C(=O)c3ccc4c(c3)CCO4)on2)c1 (stereo not given),?,·,·,-1.6%,·,?
COc1ccc(S(=O)(=O)NC(=O)C2(C)CCN2C(=O)c2cccc(F)c2)cc1 (stereo not given),6.8%,·,·,-1.9%,·,2.6%
O=C(NC(=S)N1CCN(c2ccc([N+](=O)[O-])cc2)CC1)c1ccc(F)cc1,25.9µM*,-2.2%,-11.5%,-18.0%,-6.0%,?
O[C@@H]1CN(CC2CCCCC2)[C@@H](c2ccccc2)C[C@H]1n1cc(C2CC2)nn1,8.2µM*,·,·,-1.0%,·,?
Cc1ccc(C)c(S(=O)(=O)N2CCN(C(=O)CNC(=O)c3sc4ccccc4c3Cl)CC2)c1,-0.4%,·,77.9%,-0.1%,·,-17.7%
CCCCC[C@@H](C)N1C[C@H](COCc2ccccc2)Oc2cc(N3CCC[C@@H]3COC)ccc2S1(=O)=O,14.6µM*,·,·,1.6%,·,?
CC(=O)c1ccc(OCC(=O)Nc2ccc3c(c2)OCO3)cc1,?,·,·,-13.2%,·,-10.0%
CCCCNC(=O)COC(=O)CNC(=O)c1cc(Cl)cc([N+](=O)[O-])c1,2.4%,-5.3%,-13.6%,-10.8%,-9.0%,5.5%
Cc1c(C)n(C)c2ccc(C(=O)NCCCN3CCN(c4ccccc4F)CC3)cc12,?,15.6%,7.2%,-0.4%,-5.7%,9.2µM*
N#Cc1ccc(OCC(=O)NCC(c2cccs2)N2CCOCC2)cc1 (stereo not given),10.5%,3.7%,1.6%,-6.1%,2.2%,5.8%
CCn1cc(C(=O)NCc2cccc(F)c2)c(=O)c2cc(F)c(N3CCN(C(=O)c4ccco4)CC3)cc21,8.2µM*,9.8%,-2.1%,-13.4%,-9.9%,5.8µM*
O=C(O)CCCNC(=O)CCCn1nnc2ccccc2c1=O,12.4%,·,-8.2%,0.3%,-0.4%,-1.0%
CC[C@@H]1CC=C[C@H]2[C@H]1C(=O)N(Cc1ccccc1)[C@H]2c1ccc(OC)c(Cl)c1,13µM*,-2.4%,-6.0%,-4.8%,-0.3%,18.4µM*
COc1ccc(C)cc1NC(=O)C(=O)NCC(c1cccnc1)N1CCc2ccccc21 (stereo not given),14.6µM*,-2.6%,18.6%,·,-5.3%,?
CCOC(=O)CSc1nc2c(c(=O)[nH]c(=O)n2C)n1CCc1ccccc1,11.9%,3.1%,8.2%,0.6%,-1.6%,7.7%
Cn1c(=O)c2cc(C(=O)NCCCN3CCN(c4ccccc4F)CC3)sc2c2ccccc21,3.66µM*,0.0%,-8.5%,·,-5.4%,3.66µM*
CCc1ccc(Nc2n[n+](-c3ccccc3)c(-c3cc(OC)c(OC)cc3Br)s2)cc1,?,·,-6.3%,-14.6%,-2.2%,16.4µM*
CCN(CC)CC(C)CNC(=O)CN1C(=O)CSc2ccc(S(=O)(=O)N3CCOCC3)cc21 (stereo not given),4.7%,-5.2%,3.8%,0.5%,-2.6%,7.5%
Nc1c(Cl)cc(C=O)cc1Cl,6.0%,·,·,·,·,15.0%
Cc1cccc(Nc2nc(-c3ccc(F)cc3)cs2)n1,?,7.5%,-22.6%,-21.0%,-6.7%,11.6µM*
SMILES,TDP1 cell noCPT,TDP1 inh,VDR inh,PLK1 PBD inh,KAT2A inh,DT40 TDP1 CPT
COc1ccccc1N1CCN(C(=O)c2cc(-c3ccc(F)cc3)[nH]c2C)CC1,?,·,9.5%,-5.3%,-5.7%,?
O=C(CSCc1ccc(Cl)cc1)Nc1ccc2c(c1)OCCO2,-12.8%,1.5%,5.1%,-10.0%,-0.2%,3.9%
C=CCNC(=O)C(C#N)c1nc2ccccc2nc1N1CCN(Cc2ccccc2)CC1 (stereo not given),-8.2%,7.1%,19.4%,?,-4.2%,3.6%
CSc1nn(Cc2ccc(C)cc2)c(N)c1S(=O)(=O)c1ccccc1,23.1µM*,5.5%,-3.1%,·,-10.2%,20.6µM*
COc1ccc(OC)c(NC(=O)Nc2nc(C(N)CCc3ccccc3)cs2)c1 (stereo not given),9.2µM*,·,·,-6.9%,·,7.31µM*
O=C(Nc1nnc(-c2ccc3c(c2)CCCC3)o1)C1COc2ccccc2O1 (stereo not given),?,10.8%,-7.5%,-29.9%,-21.5%,?
CC(=O)N1CCC(N(CCN2CCOCC2)C(=S)Nc2ccccc2C)CC1,0.7%,3.5%,-27.1%,-9.5%,1.4%,-1.6%
Cc1ccnc2ccc(Br)cc12,-21.1%,·,·,·,·,-24.8%
CCS(=O)(=O)N1CCC(c2nc(-c3ccc(C(F)(F)F)cc3)no2)CC1,14.1µM*,5.1%,-1.1%,-2.4%,-7.5%,8.91µM*
Cc1noc(-c2ccc(CSCCC(=O)O)cc2)c1NC(=O)OC(C)c1ccccc1Cl (stereo not given),·,7.5%,?,·,10.7%,·
Cc1cc(C)cc(Oc2ccccc2C=O)c1,4.61µM*,0.0%,8.1%,-7.8%,-14.4%,5.8µM*
COc1ccc(CCn2c(-c3ccc(OC)cc3)nc3c(c(=O)c4ccccc4n3C)c2=O)cc1,-19.8%,1.4%,-3.2%,-9.4%,1.0%,22.8%
COc1ccc(C(=O)Nc2ccc3[nH]ccc3c2)cc1,25.9µM*,·,-4.5%,-3.1%,·,?
CCN(CCCNC(=O)CN1N=C(c2ccc(C)cc2)CCC1=O)c1ccccc1,23.1µM*,7.8%,2.3%,·,-9.5%,?
O=[N+]([O-])c1cc([N+](=O)[O-])c2nonc2c1Nc1ccc(O)cc1,20.6µM*,7.5%,?,-15.1%,-2.2%,?
Cc1csc(NC(=O)CSc2nc(C(C)C)nc3ccccc23)n1,11.6µM*,-3.9%,-9.1%,-13.2%,-8.3%,?
